Inconclusive results are not listed. Calls follow the shape of the dose curve; as a rule, active = well fitted curve in either direction with a large enough effect (not every such curve was filed as active); inconclusive = small, poorly fitted or top-dose-only effect, or another doubt; inactive = flat fitted curve, though single readings scatter.
Test: AP1 Signaling Pathway (AID 357);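 also: ME-180 reporter cells stimulated with EGF at its EC50 level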
Conditions: ME-180 (cervical carcinoma) AP-1-bla reporter, EGF-induced, beta-lactamase ratio, 5 h; at 17.2 µM (top of the series) unless noted
Procedure, shortened: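 A ratiometric CCF4 readout (405 nm excitation; 460 and 530 nm emission) quantified AP-1-driven beta-lactamase in ME-180 cells after 5 h with compound and EC50 EGF; AC50 values were derived for activators and inhibitors.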
% is scaled to controls: 0 for no effect and ±100 for the full control effect.

Activity change, negative = inhibition, inactive:
CN(C)CCOC(=O)Cc1ccc(Cl)cc1 12%
CN(C)CCCO[C@H]1[C@H]([C@H](O)CO)O[C@H]2OC(C)(C)O[C@@H]21 6.88% [at 38 µM]
Cc1ccc(SCc2[nH]nc3c2C(c2ccc(C)o2)C(C#N)=C(N)O3)cc1 (centres undefined) -23.1%
COc1ccccc1C1/C(=C(/O)c2ccc(OC(C)C)cc2)C(=O)C(=O)N1c1cc(C)on1 (centres undefined) -28.1%
Cn1c2c(c(=O)n(C)c1=O)C(NC(=O)C(C)(C)C)(C(F)(F)F)C(=O)N2 (centres undefined) -5.62%
CCOc1ccc(C2C(C(=O)c3ccc(C)o3)=C(O)C(=O)N2CCN2CCOCC2)cc1OC (centres undefined) 0.475%
CCc1ccc(NC(=O)CSC2=C(C#N)C(c3ccc4c(c3)OCO4)CC(=O)N2)cc1 (centres undefined) -19.8%
COCc1cc(C)nc(SCC(=O)Nc2ccc(C)c(C)c2)c1C#N 2.07%
CCOC(=O)CSC1=C(C#N)C(=O)NC(c2ccc(OC)c(OC)c2)S1 (centres undefined) -12.5%
Cc1ccc(Oc2nc3c(c(=O)n(Cc4ccccc4F)c(=O)n3C)n2C)cc1 -27.5%
CC(C)(C)OC(=O)N1CC=C2C(C#N)=C(N)C(C#N)(C#N)[C@H](c3cccnc3)[C@H]2C1 3.85%
CCC(c1c(C)n(C)n(-c2ccccc2)c1=O)c1c(C)n(C)n(-c2ccccc2)c1=O 6.29%
C=C(Br)CN1CCN(CC(=C)Br)CC1 10.5%
CC(C)(C)c1ccc(O)c(N)c1 3.38%
CCCCCCCCCCCCCCCCCC(=O)NC[C@@H](COP(=O)([O-])OCC[N+](C)(C)C)OCC -12.5% [at 38 µM]
Oc1ccc(Br)cc1CNn1cnnc1 2.16%
CCn1cc(C(=O)NCc2ccccn2)c(=O)c2cc(F)c(N3CCN(C)CC3)cc21 -1.53%
COC(=O)/C(=C1/Oc2cc(C)oc(=O)c2S1)C(F)(F)F 7.82%
Cn1c(=O)n(Cc2ccccc2)c(=O)c2c1nc(NCC1CCCO1)n2Cc1ccccc1 (centres undefined) -28.9%
N#Cc1c2c(c(-c3ccccc3)[nH]c1=O)CCCC2 5.23%
CC1(C)Cc2c(C#N)c(NCC3CCCO3)nc(-c3ccco3)c2CO1 (centres undefined) -9.98%
Cc1ccc(-c2nn3c(-c4cccc(Cl)c4)nnc3s2)cc1 24.6%
CSc1nc(N2CCCC2)c2c(c1C#N)CC(C)(C)OC2 -20.7%
CC1(C(=O)CSc2ncn[nH]2)CCC(=O)O1 (centres undefined) -3.81%
COc1ccc(-c2nn3c(COc4ccccc4)nnc3s2)cc1OC -9.35%
COc1ccc(CCCNC(=O)CC#N)cc1OC 13.8%
CCCCOC(=O)CSc1nc(N)c(C#N)c(-c2ccc(OC)cc2)c1C#N -13.6%
Cc1cc(C)n(C(=O)CN2C(=O)CCC2=O)n1 14.2%
CC(=O)C1=C(O)C(=O)N(c2cccc(C(=O)O)c2)C1c1ccccc1F (centres undefined) -4.91%
CC(=O)c1ccc(O)c(CO)c1 12.6%
CCCCCCCCCC(=O)N[C@@H](CN1CCOCC1)[C@@H](O)c1ccccc1 5.88% [at 38 µM]
CCC(C)Nc1nc(OC)nc(N(C)C#N)n1 (centres undefined) 12.2%
CCC(=O)Nc1nc(C)c(Oc2ccccc2)c(=O)[nH]1 6.64%
COc1ccc(N(CN2C(=O)C3C4C=CC(C4)C3C2=O)C(=O)c2ccco2)cc1 (centres undefined) -8.5%
CC[C@H](C)[C@@H]1O[C@]2(CC[C@@H]1C)C[C@H]1C[C@H](CC=C(C)[C@@H](O[C@@H]3C[C@H](OC)[C@H](O[C@@H]4C[C@H](OC)[C@H](O)[C@H](C)O4)[C@H](C)O3)[C@@H](C)C=CC=C3CO[C@@H]4[C@@H](O)C(C)=C[C@@H](C(=O)O1)[C@]34O)O2 -26.8%
CC(=O)Oc1oc(-c2ccccc2)nc1/C=N/c1ccccn1 -71.1%
COC(=O)C(NC(C)=O)(Nc1ccc(Br)cn1)C(F)(F)F (centres undefined) 0.568%
CCCCN(C(=O)CCC(=O)O)C1CC(=O)N(c2ccc(OCCC)cc2)C1=O (centres undefined) 0.952%
Cn1c(=O)c2c(nc(Br)n2Cc2ccc3ccccc3c2)n(C)c1=O -1.43%
